Out of some 140,000 compounds screened, about 1,400 (1%) were called active. Only a selection was taken, and actives are over-represented in it overall. Values without a mark were called inactive. Cut-off read from the data, not from the text of the source: active = inhibition above about 17%; inactive = the rest.

The test deals with Neuropeptide Y receptor type 2 (Homo sapiens) (UniProt P49146). Put plainly: blockers of human neuropeptide Y Y2 receptor – cell-based, primary screen (AID 793).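 Note: 0% = vehicle with agonist challenge and 100% = reference antagonist with challenge.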 The settings on record: NPY-Y2 expressing cells, antagonist mode; at 2.7 µM; active compounds read high.
Sequence of Neuropeptide Y receptor type 2 (Homo sapiens) (P49146 whole entry, looked up): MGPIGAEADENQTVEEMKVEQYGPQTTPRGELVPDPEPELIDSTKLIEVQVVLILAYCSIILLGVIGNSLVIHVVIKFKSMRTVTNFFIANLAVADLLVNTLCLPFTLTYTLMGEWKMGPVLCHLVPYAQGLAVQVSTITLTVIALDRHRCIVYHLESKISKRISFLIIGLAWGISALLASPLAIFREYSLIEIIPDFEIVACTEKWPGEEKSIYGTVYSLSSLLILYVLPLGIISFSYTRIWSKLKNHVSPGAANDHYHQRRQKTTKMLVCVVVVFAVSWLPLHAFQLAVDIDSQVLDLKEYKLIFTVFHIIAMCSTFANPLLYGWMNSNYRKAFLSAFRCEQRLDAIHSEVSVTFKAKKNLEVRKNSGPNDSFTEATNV
As for `c1ccc(-c2oc3ncnc(N4CCOCC4)c3c2-c2ccccc2)cc1`, the inhibition (commonly the drop in the measured response relative to a control, in per cent) is 4.38%.

In the case of `COc1ccccc1Nc1ncnc2c1oc1ccccc12`, the inhibition was 19.4% (active). Then `O=C(/C=C/c1cnc2ccccc2n1)NC1CCCCCC1`, with 5.1%; and `COc1ccc(NS(=O)(=O)c2ccc(NC(=S)NC(=O)/C=C/c3ccc(C)cc3)cc2)nn1`, with 3.45%. Next, `CCCC/S(C)=N/S(=O)(=O)c1ccc(C)cc1` (configuration not stated): 1.98%. Next, `COc1ccc(C2c3c(C)nn(-c4ccccc4)c3NC(=O)N2c2ccccc2)cc1` (configuration not stated): 0.06%; `CCOC(=O)c1c(C)n(C)c2ccc(OC)c(NS(=O)(=O)CC)c12`: -1.01%; `O=C(Nc1nnc(SCc2c(Cl)cccc2Cl)s1)C1CCCO1` (configuration not stated): 22.4% (active).

In the case of `Cc1nc(SCc2ccc(F)cc2)c([N+](=O)[O-])[nH]1`, the inhibition was 6.36%. Next, `Cc1cc2c(c(=O)n1C)C(C(C)C)C(C#N)=C(N)O2` (configuration not stated): -0.27%; `O=C(CN1C(=O)NC2(CCCCC2)C1=O)NCCC1=CCCCC1`: 0.27%; `O=C(Nc1c2c(nn1-c1ccc(F)cc1)CS(=O)C2)C12CC3CC(CC(C3)C1)C2` (configuration not stated): 2.38%. Then `N=c1n(Cc2ccc(Cl)cc2)c2ccccc2n1CC(O)c1ccco1` (configuration not stated), with 18.4% (active); and `c1ccc(-c2cc3c(NCC4COc5ccccc5O4)ncnc3s2)cc1` (configuration not stated), with 22.8% (active). Then `COc1ccc(CCNC(=O)CSc2nnc(-c3cccc(F)c3)o2)cc1OC`, with -1.35%; and `CCC1=NN(C(=O)Cc2ccc([N+](=O)[O-])cc2)C(O)(c2ccc(Br)cc2)C1` (configuration not stated), with 4%; and `CCCCOc1ccc(C(=O)NCc2ccncc2)cc1`, with -1.04%.

As to `O=C(COC(=O)/C(=C/c1cccs1)c1cccs1)NCc1ccccc1Cl`, the inhibition is 5.33%. Next, `Cc1ccc(CCC(=O)Nc2ncc(Cc3cc(Cl)ccc3Cl)s2)o1`: 24.4% (active); `CN(C)CCNC(=O)/C(=C/c1cccc([N+](=O)[O-])c1)NC(=O)c1ccccc1`: 1.28%; `CCOc1cccc(SCc2noc(C(=O)NC(C)C)c2C(=O)O)c1`: 6.09%.

In the case of `Cc1ccc(CC(=O)Nc2ccc(OC(F)F)c(Cl)c2)cc1C`, the inhibition was 1.54%. In the case of `CCOc1ccc(NC(=O)c2ccc(CSc3nnnn3C)cc2)cc1`, the inhibition is 1.22%. Next, `Cc1cccc(NC(=O)/C=C/c2ccc3c(c2)OCO3)n1`: 3.73%; `COC(=O)Nc1sc2nc(C)cc(C)c2c1-n1cccc1`: 2.27%. Next, `Cc1ccc(NC(=O)CN2CCC3(O)CCCCC3C2c2ccc3c(c2)OCO3)c(C)c1` (configuration not stated): 21.3% (active); `CC(=O)NC(C)c1nc2ccccc2n1Cc1ccccc1F` (configuration not stated): 2.02%; `O=C(Nc1cccc(S(=O)(=O)N2CCCCC2)c1)c1ccc2c(c1)OCO2`: 3.64%. As to `CCOc1ccc(NC(=O)CSc2nc3ccccc3c(=O)n2Cc2cccs2)cc1`, the inhibition was 1.51%.

Consider `COc1ccc(-c2cc(C(=O)n3cnc4ccccc43)c3ccccc3n2)cc1`, for which the inhibition was 58.8% (active). Then `COc1ccc(-c2nn(-c3ccccc3)cc2C(=O)Nc2nc(CC(C)=O)ns2)cc1`, with -0.9%. As to `COc1ccc(C(C(=O)NC2CCCCC2)N(C(=O)Cc2c[nH]c3ccccc23)c2ccccc2)cc1OC` (configuration not stated), the inhibition is 0.1%. In the case of `N#CCOc1ccc(C2=NO[C@@H]3[C@@H]4C[C@@H]([C@H]5C(=O)N(c6ccc7c(c6)OCO7)C(=O)[C@@H]45)[C@H]23)cc1`, the inhibition is 3.09%. Then `CCOc1ccc(S(=O)(=O)N/N=C(\C)c2ccc(Cl)c(Cl)c2Cl)cc1`, with 17.4% (active); and `CCC(C)(C)NC(=O)c1cc([N+](=O)[O-])ccc1N1CCCCC1`, with 0.52%. Then `Cc1nn2c3ccccc3nc2n(C)c1=O`, with 10.8%; and `N#Cc1ccc(N2Cc3ccccc3/C2=N/C(=O)Nc2ccc(Cl)cc2)cc1`, with 108% (active).

On to `Cc1ccc(NC(=O)CCOc2ccccc2)cc1S(=O)(=O)Nc1ccccc1Cl`, for which the inhibition is 0.14%.

On to `Cc1ccc(C)c2[nH]c(=O)c(CCNC(=O)c3cccs3)cc12`, for which the inhibition was 2.37%. Next, `FC(F)Oc1ccccc1NC(=S)Nc1cccc(Cl)c1Cl`: 0.76%; `CC(Nc1nc(N2CCCC2)nc2ccccc12)c1ccccc1` (configuration not stated): 54.6% (active).

Take `CCOC12CC(C)(C)CC(C)(CC3=C1C(=O)CC(C)(C)C3)C2` (configuration not stated): the inhibition was 3.39%. Next, `Cc1ccc(NC(=O)CC2S/C(=N/N=C3\CCCc4ccccc43)NC2=O)cc1` (configuration not stated): -0.03%; `N=c1c2c(-c3ccccc3)c(-c3ccccc3)oc2ncn1Cc1ccco1`: 20.1% (active); `COCCNC(=O)C(c1ccc(C)o1)N(Cc1ccccc1)C(=O)Cn1nnc2ccccc21` (configuration not stated): 2.71%. Consider `Cc1cc(SCC(=O)c2ccccc2)nc(SCC(=O)c2ccccc2)n1`, for which the inhibition was 13.8%. Consider `Cc1cc(NC(=O)COC(=O)COc2ccc(Cl)cc2C)c([N+](=O)[O-])cc1C`, for which the inhibition is 5.09%. Next, `COc1ccc(OC)c2c(N)c(C#N)c(C(F)(F)C(F)(F)F)nc12`: -1.33%; `COCCN1C(=O)N[C@@H](c2ccccc2)C(C(=O)OC)=C1C`: 1.37%. Then `CCN1CCN(c2ccc([N+](=O)[O-])cc2C(=O)c2ccc(Cl)cc2)CC1`, with 22.2% (active); and `CCOc1ccc(C(=O)Nc2nccs2)cc1[N+](=O)[O-]`, with -0.69%; and `CCCCNC(=O)c1onc(CSc2cccc(OC)c2)c1C(=O)O`, with 28% (active). Then `C/C(=N\Nc1ncc(Cl)cc1Cl)c1ccc(S(=O)(=O)NCc2ccco2)cc1`, with 2.79%; and `Cc1ccc(C(CC(=O)O)Nc2nc(N3CCCCC3)nc(N3CCCCC3)n2)cc1` (configuration not stated), with 1.53%. For the compound `Cc1cc(C)cc(OCC(=O)Nc2nc3ccc([N+](=O)[O-])cc3s2)c1`, the inhibition was 1.9%. On to `Cc1ccc(N/N=C2\COC(C)(C)CC2=O)cc1`, for which the inhibition was 1.13%.

On to `Nc1nnc(SCC(=O)Nc2ccc3nc(SCC(=O)Nc4ccccc4)sc3c2)s1`, for which the inhibition is 4.56%.

For `O=C(O)/C(=C/c1cccnc1)NC(=O)c1ccccc1`, the inhibition was 0.95%. Then `O=C(NC1CC1)c1cccc(Br)c1`, with 1.02%; and `COc1ccc(NC(=O)/C(Cl)=C(/Cl)S(=O)Cc2ccc(C)cc2)cn1` (configuration not stated), with 52% (active); and `CCNc1ccc(C(=O)OCC(=O)N2c3ccccc3NC(=O)C2(C)C)cc1[N+](=O)[O-]`, with 0.27%.

Take `O=C(Cn1nc(CNc2ccc(Cl)cc2)[n+]2c1CCCCC2)c1ccc(Cl)cc1`: the inhibition is 0.53%.

Source of the values: PubChem BioAssay AID793 (The Scripps Research Institute Molecular Screening Center, 2007).
